What all share (assay): qHTS profiling for inhibitors of Plasmodium falciparum proliferation (AID 504749); also: nearly all actives have a fitted effect of over 60% in size
Common to all, as to conditions: P. falciparum in erythrocytes, SYBR Green DNA, 72 h; series mostly up to 28.7 µM

One assay concerns CP194. The method, boiled down: (§1)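 Readout was DNA-dye fluorescence from lysed cultures, ex 485/em 535 nm. Parasitized red cells had grown 72 h with compound; data scaled between 0.29 uM artemisinin and DMSO wells and corrected using vehicle-only plates.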
The test system of the next assay is CP201. The method, boiled down:
as §1

In another assay the test system is CP211. The procedure, abridged: as §1
For a further assay, the system named is CP215. The procedure, abridged: as §1
For another assay, the system named is CP217. The procedure, abridged: as §1
The subject of a further assay is CP237. The procedure, abridged: as §1
The subject of another assay is CP238. The method, boiled down: as §1
The test system of another assay is CP247. The method, boiled down: as §1
A further assay has as its system CP250. The method, boiled down:
as §1

A further assay has as its system CP252. The procedure, abridged:
as §1

The subject of a further assay is CP256. The method, boiled down:
as §1

The next assay concerns CP260. The procedure, abridged: as §1
For another assay, the system named is CP262. The method, boiled down:
as §1

Another assay has as its system CP265. The method, boiled down: as §1
In a further assay the test system is CP266. The procedure, abridged:
as §1

In another assay the test system is CP268. The procedure, abridged:
as §1

A further assay has as its system CP269. The method, boiled down: as §1
In another assay the test system is CP286. The procedure, abridged:
as §1

The subject of the next assay is CP291. The procedure, abridged: as §1
In another assay the test system is CP203. The procedure, abridged:
as §1

Each structure is given as a SMILES string. Results filed as inconclusive are left out. Activity calls are given as the source filed them. Calls follow the shape of the dose curve; as a rule, active = well fitted inhibition curve with a large enough effect; inconclusive = small, poorly fitted or top-dose-only effect; inactive = flat fitted curve, though single readings scatter.
Potency is read from the fitted curve at half-maximal effect.

With `O=C(O)Cc1cc(I)c(Oc2ccc(O)c(I)c2)c(I)c1`, the Potency entry in the assay with CP194, with CP201, with CP211, in the assay with CP215, in the assay on CP217 and in the assay with CP237 was “inactive” throughout. Besides, the Potency result with CP238, with CP247, in the assay on CP250, with CP252, with CP256 and with CP260 was “inactive” in each case. Besides, the Potency result in the assay with CP262, in the assay with CP265, in the assay with CP266, in the assay on CP268, in the assay with CP269 and in the assay with CP286 was “inactive” throughout. In addition, the Potency result with CP291 was “inactive”.

With `CC1=CCC2CC1C2(C)C` (centres undefined), the Potency entry in the assay on CP194, with CP201, with CP211, with CP215, in the assay with CP217 and in the assay on CP237 was “inactive” each time. Moreover, the Potency entry in the assay on CP238, in the assay with CP247, in the assay with CP250, in the assay on CP252, in the assay with CP256 and in the assay with CP260 was “inactive” throughout. Besides, the Potency result in the assay with CP262, in the assay on CP265, in the assay on CP266, with CP268, in the assay on CP269 and in the assay on CP286 was “inactive” in each case. The Potency entry with CP291 was “inactive”.

Turning to `CC(=O)Oc1cccc2c1C(=O)c1c(OC(C)=O)cc(C(=O)O)cc1C2=O`, the Potency entry with CP194, in the assay with CP201, in the assay on CP203, in the assay on CP215, with CP217 and in the assay on CP237 was “inactive” in each case. The Potency entry with CP238, with CP247, in the assay on CP250, with CP252, with CP256 and with CP260 was “inactive” throughout. The Potency result with CP262, in the assay on CP265, with CP266, in the assay with CP268, with CP269 and with CP286 was “inactive” throughout. For the same compound, in the assay with CP291, the Potency result is “inactive”.

Take `CC12CCC(C1)C(C)(C)C2=O` (centres undefined): the Potency entry with CP194, in the assay on CP201, in the assay with CP211, in the assay with CP215, with CP217 and in the assay with CP237 was “inactive” in each case. Also, the Potency entry in the assay with CP238, in the assay with CP247, in the assay on CP250, in the assay on CP252, in the assay on CP256 and in the assay with CP260 was “inactive” in each case. Moreover, the Potency result in the assay on CP262, with CP265, with CP266, in the assay with CP268, with CP269 and with CP286 was “inactive” throughout. Further, the Potency entry with CP291 was “inactive”.

With `N=C(N)c1ccc(/C=C/c2ccc(C(=N)N)cc2O)cc1`, the Potency is 6.01 µM (active) in the assay on CP194; 12 µM (active) with CP201; 15.1 µM (active) in the assay on CP203; 5.36 µM (active) in the assay with CP215; 11.2 µM (active) in the assay on CP217; 5.01 µM (active) with CP237. The Potency was 10 µM (active) in the assay with CP238; 10 µM (active) in the assay with CP247; 11.2 µM (active) with CP250; 15.8 µM (active) in the assay with CP252; 0.447 µM (active) in the assay on CP256; 11.2 µM (active) in the assay on CP260. Also, the Potency in the assay with CP262 is 1.35 µM (active); in the assay with CP265, 11.2 µM (active); with CP268, 9.53 µM (active); with CP269, 6.75 µM (active); with CP286, 4.47 µM (active); with CP291, 6.75 µM (active).

For `c1ccc2c(c1)OCC(CN1CCCCC1)O2` (centres undefined), the Potency entry in the assay on CP194, with CP201, with CP203, in the assay on CP211, with CP215 and in the assay on CP217 was “inactive” in each case. Further, the Potency result with CP238, in the assay with CP247, with CP250, with CP252, in the assay with CP256 and in the assay with CP260 was “inactive” each time. Also, the Potency result with CP262, with CP265, with CP266, in the assay on CP268, in the assay with CP269 and in the assay with CP286 was “inactive” throughout. Further, in the assay with CP291, the Potency entry was “inactive”.

Take `FC(F)(F)C(F)(F)C(F)(F)C(F)(F)C(F)(F)F`: the Potency result in the assay on CP194, with CP201, with CP211, with CP215, in the assay with CP217 and in the assay with CP237 was “inactive” each time. In addition, the Potency entry in the assay on CP238, in the assay on CP247, in the assay on CP250, with CP252, in the assay with CP256 and with CP260 was “inactive” in each case. In addition, the Potency entry with CP262, in the assay on CP265, in the assay on CP266, with CP268, with CP269 and in the assay with CP286 was “inactive” in each case. The Potency result with CP291 is “inactive”.

Turning to `COC(=O)[C@@H](N)CS`, the Potency result with CP194, in the assay on CP201, with CP203, with CP211, in the assay on CP217 and in the assay with CP237 was “inactive” each time. In addition, the Potency entry in the assay on CP238, in the assay with CP247, in the assay on CP250, in the assay on CP252, in the assay on CP256 and with CP260 was “inactive” throughout. In addition, the Potency result in the assay on CP262, in the assay on CP265, in the assay on CP266, with CP268, in the assay on CP269 and in the assay with CP286 was “inactive” throughout. Also, the Potency result in the assay with CP291 is “inactive”.

For the compound `CC1(C)S[C@@H]2[C@H](NC(=O)C3(N)CCCCC3)C(=O)N2[C@H]1C(=O)O`, the Potency result in the assay with CP194, in the assay with CP201, in the assay on CP211, in the assay with CP215, with CP217 and in the assay on CP237 was “inactive” throughout. The Potency result with CP238, with CP247, in the assay on CP250, in the assay on CP252, in the assay with CP256 and with CP260 was “inactive” each time. Moreover, the Potency result in the assay with CP262, in the assay on CP265, in the assay with CP266, in the assay with CP268, in the assay on CP269 and in the assay with CP286 was “inactive” each time. For the same compound, in the assay on CP291, the Potency entry is “inactive”.

Regarding `Cc1ncc(C[n+]2csc(CCO)c2C)c(N)n1`, the Potency entry with CP194, in the assay on CP201, in the assay with CP203, with CP211, in the assay on CP217 and in the assay with CP237 was “inactive” in each case. Also, the Potency entry in the assay with CP238, with CP247, with CP250, with CP252, in the assay with CP260 and in the assay with CP262 was “inactive” in each case. Further, the Potency result in the assay with CP265, in the assay on CP266, in the assay on CP268, in the assay on CP269, in the assay on CP286 and with CP291 was “inactive” throughout.

As to `CC(C)(COP(=O)(O)OP(=O)(O)OC[C@H]1O[C@@H](n2cnc3c(N)ncnc32)[C@H](O)[C@@H]1OP(=O)(O)O)C(O)C(=O)NCCC(=O)NCCS` (some centres undefined), the Potency entry in the assay on CP194, with CP201, in the assay on CP211, in the assay on CP215, with CP217 and with CP237 was “inactive” in each case. In addition, the Potency entry in the assay with CP238, with CP247, in the assay on CP250, in the assay with CP252, in the assay on CP256 and in the assay on CP260 was “inactive” each time. Besides, the Potency entry in the assay on CP262, with CP265, in the assay on CP266, in the assay with CP268, in the assay with CP269 and with CP286 was “inactive” each time. In the assay with CP291, the Potency entry was “inactive”.

Turning to `CN(C)CCCSc1ccccc1NC(=O)/C=C/c1ccccc1`, the Potency result in the assay on CP194, in the assay with CP201, with CP203, in the assay with CP211, with CP215 and in the assay with CP217 was “inactive” throughout. In addition, the Potency entry in the assay on CP238, in the assay with CP247, in the assay on CP250, in the assay on CP252, with CP256 and in the assay on CP260 was “inactive” in each case. The Potency entry in the assay with CP262, in the assay with CP265, in the assay with CP266, with CP269, with CP286 and in the assay on CP291 was “inactive” in each case.

On to `CCCOc1cc(N)ccc1C(=O)OCCN(CC)CC`, for which the Potency result in the assay with CP194, with CP201, in the assay on CP203, in the assay with CP215, in the assay with CP217 and in the assay with CP237 was “inactive” in each case. The Potency entry in the assay with CP238, in the assay with CP250, with CP252, in the assay on CP260, in the assay on CP262 and with CP265 was “inactive” in each case. The Potency result in the assay on CP266, in the assay on CP268, in the assay with CP286 and in the assay on CP291 was “inactive” throughout.

Take `[O-][N+](=Nc1ccccc1)c1ccccc1`: the Potency result in the assay with CP194, in the assay on CP201, in the assay on CP211, in the assay with CP215, in the assay with CP217 and in the assay on CP237 was “inactive” throughout. For the same compound, the Potency entry in the assay with CP238, in the assay with CP247, in the assay on CP250, with CP252, with CP256 and in the assay on CP260 was “inactive” in each case. The Potency result in the assay with CP262, in the assay on CP265, in the assay on CP266, with CP268, with CP269 and with CP286 was “inactive” each time. In the assay on CP291, the Potency entry was “inactive”.

On to `O=C(OC1C[C@@H]2CC3C[C@H](C1)N2CC3=O)c1c[nH]c2ccccc12` (some centres undefined), for which the Potency entry in the assay on CP194, with CP201, in the assay with CP203, in the assay on CP215, in the assay with CP217 and with CP237 was “inactive” in each case. Besides, the Potency entry with CP238, in the assay with CP247, in the assay on CP250, in the assay with CP252, in the assay with CP256 and with CP260 was “inactive” each time. The Potency entry in the assay on CP262, in the assay with CP265, in the assay with CP266, in the assay with CP268, in the assay on CP269 and in the assay with CP286 was “inactive” throughout. In addition, the Potency entry in the assay with CP291 is “inactive”.

The record behind these values is PubChem BioAssay (NCATS).
